ERK AVP inh – inhibitors of vasopressin-stimulated ERK signaling pathway; Potency, µM (highest dose often 57.5 µM), inactives show top-dose activity, negative = inhibition, hits mostly inhibitors; 0.99% of 72,000 active; AID 995; HEK293-V1b, vasopressin-stimulated pERK AlphaScreen; further: on the % scale 0 is the no-effect control and ±100 the full control effect; nearly all actives have a fitted effect of over 55% in size
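HEK293 cells stably expressing V1b receptor, seeded overnight in 1% FBS, were treated with compounds for 30 min at 37C, then stimulated 5 min with 25 nM vasopressin; phospho-ERK read by AlphaScreen SureFire after lysis.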
GBA mod – human lysosomal glucosylceramidase modulation; Potency, µM; P04062; AID 360; purified enzyme, resorufin glucoside fluorescence (screen aimed at inhibitors), 20 min; 1.1% of 48,000 active; in the data active means potency below about 15 µM; inconclusive means mostly about 16 µM to 33 µM;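 further: the screen sought inhibitors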
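Normal human glucocerebrosidase (0.2 nM final) was assayed with resorufin β-D-glucopyranoside (30 uM final) in 50mM citric acid/KH2PO4, 10mM sodium taurocholate, 0.01% tween-20, pH 5.9. Compounds were titrated; fluorescence (Ex 548, Em 600) read after 20 min at RT.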
Luciferase inh – firefly luciferase inhibition; purified firefly luciferase, luminescence, 8 min; Potency, µM (series often up to 57.1 µM), for the others: at the highest dose activity change, negative = inhibition, hits mostly inhibitors; 2.2% of 72,000 active; AID 411; further: on the % scale 0 is the no-effect control and ±100 the full control effect; nearly all actives have a fitted effect of over 40% in size
Target sequence (P08659 whole entry, looked up): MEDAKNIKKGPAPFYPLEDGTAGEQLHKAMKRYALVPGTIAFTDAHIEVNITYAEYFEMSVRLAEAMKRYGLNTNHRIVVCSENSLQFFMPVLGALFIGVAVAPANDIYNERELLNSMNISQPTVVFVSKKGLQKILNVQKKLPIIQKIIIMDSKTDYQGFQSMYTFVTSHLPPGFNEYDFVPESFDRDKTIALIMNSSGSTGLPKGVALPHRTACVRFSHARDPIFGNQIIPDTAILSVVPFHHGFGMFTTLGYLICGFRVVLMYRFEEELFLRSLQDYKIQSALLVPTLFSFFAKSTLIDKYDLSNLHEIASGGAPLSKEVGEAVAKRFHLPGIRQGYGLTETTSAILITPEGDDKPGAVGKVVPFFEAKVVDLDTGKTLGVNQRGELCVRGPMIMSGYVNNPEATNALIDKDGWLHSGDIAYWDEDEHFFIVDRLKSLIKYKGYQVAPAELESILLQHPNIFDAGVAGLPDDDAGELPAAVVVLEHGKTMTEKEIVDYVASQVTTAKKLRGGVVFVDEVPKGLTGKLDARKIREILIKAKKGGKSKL
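qHTS concentration-response profiling: light output of P. pyralis luciferase with luciferin and 10 uM ATP, imidazole buffer pH 7.2. Read by luminescence after 8-min room-temperature incubation.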
TSHR agonist – agonists of human thyroid stimulating hormone receptor; HEK293-CNG-TSHR cells (CNG channel as cAMP sensor), membrane potential dye, cAMP; Potency, µM (top dose mostly 57.1 µM), for the others: at the highest dose activation, most hits filed as activators; 0.48% of 73,000 active; active means well fitted activation curve with a large enough effect in the main read-out, with a control signal flat, not every such curve was filed as active; inconclusive means small, poorly fitted or top-dose-only effect, or a change in a side signal; inactive means no such curve, though single readings can be large or run the other way; % of control where 0% means no effect;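 further: the control signal comes from parental cells without the receptor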
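cAMP rise detected as CNG-channel membrane depolarization by fluorescent dye (emission 590 nm), 30 min after compound, following 60 min dye loading containing 100 uM RO 20-1724 at room temperature. Cells: TSHR/CNG HEK 293, with parental CNG HEK 293 as control.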
HEK293 cAMP cs – parental HEK293 cAMP activation (counter-screen) | parental HEK293 CNG cAMP sensor, membrane potential fluorescence | Potency, µM (doses to about 57.1 µM), for inactives: top-dose activation, most hits filed as activators | 2.5% of 73,000 active; further: % of control where 0% means no effect; nearly all actives have a fitted effect of over 55% in size
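Parental HEK 293 cells stably expressing a modified CNG channel (no TSHR) report cAMP rise as membrane depolarization. Membrane potential dye with 100 uM RO 20-1724 was loaded for 60 min at room temperature, then compound added for 30 min; fluorescence read at 590 nm.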
PK Bst – modulators of Bacillus stearothermophilus pyruvate kinase | 1.2% of 51,000 active | Potency, µM | purified pyruvate kinase, luminescence ATP production; ribose 5-phosphate activator present at AC10; in the data active means potency below about 11 µM; inconclusive means mostly about 12 µM to 25 µM;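 the screen sought inhibitors and activators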;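 further: scaled between full activation by ribose 5 phosphate and full inhibition by luteolin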
An asterisk follows results filed as active; i = inactive; ? = inconclusive; . = no result given; [ ] = remark or other dose. The list is not random: actives were taken first. Their share in the collection is about 6.1%. Unless noted, the call rests on the fitted dose curve; in most records, active means well fitted curve in the direction sought with a large enough effect; inconclusive means small, poorly fitted or top-dose-only effect, or another doubt; inactive means no such curve, though single readings can be large; an effect the other way counts as inactive or inconclusive. Potency means the concentration at half of the fitted maximal effect.

SMILES	ERK AVP inh	GBA mod	Luciferase inh	TSHR agonist	HEK293 cAMP cs	PK Bst
c1coc(CNc2nc(N3CCCCC3)nc3ccccc23)c1	13%	9.6*	-4%	?	?	>57
COc1ccc(-c2nnc(COc3ccc4ccccc4c3)o2)cc1OC	?	.	-1%	?	4µM*	.
c1ccc(B2OC[C@@H]3OB(c4ccccc4)O[C@H]([C@@H]4COB(c5ccccc5)O4)[C@@H]3O2)cc1	5%[11.5 µM]	.	1%[11.4 µM]	5%[11.4 µM]	8%[11.4 µM]	.
CCCCCc1c(C)nc(Nc2nc(C)c3cc(OC)ccc3n2)[nH]c1=O	-8%	>77	2%	?	10µM*	>57
C=CCC1C=CC(OC(=O)OCC)C(COC(=O)OCC)O1 (stereo not given)	9%[11.5 µM]	.	.	-2%[11.4 µM]	-2%[11.4 µM]	.
CN(C)CCCCN1CCc2c(n(C)c3ccccc23)C1=O	-4%[11.5 µM]	.	2%[11.4 µM]	4%[11.4 µM]	12%[11.4 µM]	.
O=C1c2ccccc2C(=O)C1c1ccc2ccccc2n1	?	.	0.79µM*	-7%	21%	1.1*
O=C(CSCc1ccccc1Cl)N1CCN(c2ccccn2)CC1	11%	15*	-1%	.	21%	>57
[O-][n+]1onc2c1CCc1c-2nc(-c2ccccc2)n1OCc1ccccc1	-13%	?	-1%	?	13µM*	>57
Cc1cc(C(=O)CSc2nnc(C3COc4ccccc4O3)n2C)c(C)n1-c1ccc(F)cc1 (stereo not given)	25%	>77	-3%	?	10µM*	>57
COc1ccc(C(=O)[C@H]2[C@H]3[C@@H](C(=O)[C@@H]4OC[C@H]3O4)[C@H]3C=Cc4ccccc4N32)c(OC)c1	.	.	-10%[11.4 µM]	-4%	8%	.
Nc1ccc2oc(=O)c3ccccc3c2c1	10µM*	>77	-2%	6%	-15%	?
COC(=O)CNC(=O)C1(C)C=CC2(CCCCC2)N1C(=O)OC (stereo not given)	8%	.	.	8%	-3%	.
Cc1nc2sc3c(c2c(=O)n1/N=C/c1ccco1)CCCC3	-12%	>77	2%	?	25µM*	>57
c1ccc(Cc2ccc(OCCn3cncn3)cc2)cc1	-14%	>77	-1%	13%	8%	>57
CCOc1ccccc1/C=C(\C#N)C(N)=O	-9%[11.5 µM]	.	1%[11.4 µM]	3%[11.4 µM]	12%[11.4 µM]	.
Fc1ccc(-c2nc3n(n2)Cc2ccccc2-3)cc1	-19%	>77	4µM*	10%	10%	2.5*
CCOC(=O)Cn1c(CN2CC(C)OC(C)C2)nc2c1c(=O)n(C)c(=O)n2C (stereo not given)	.	.	-2%	4µM*	26%	.
Clc1ccc(C(c2nnnn2C2CCCCC2)N(Cc2cccnc2)Cc2ccco2)cc1 (stereo not given)	-3%	13*	3%	?	3.2µM*	>57
Cc1ccn2cc(C(=O)Nc3ccc4c(c3)OCCO4)nc2c1	?	>77	6.3µM*	4%	6%	7*
c1ccc(-n2cnc3cc(NCc4ccccn4)ccc32)cc1	-12%	>77	?	-12%	-10%	.
Cc1ccccc1-c1n[nH]c(=S)o1	-5%	>77	4%	16%	16%	>57
COC(=O)[C@@]1(Cc2ccccc2)[C@H]2c3cc(C(=O)N4CCCC4)n(CC4CC4)c3C[C@H]2CN1C(=O)c1ccccc1	-15%	.	.	?	2µM*	.
COCc1cc(C)nc2sc(C(=O)Nc3nccs3)c(N)c12	.	.	-13%	3%	30%	.
Cc1cc(C(=O)NCc2ccccc2)no1	4%	>77	2%	6%	0%	>57
SMILES	ERK AVP inh	GBA mod	Luciferase inh	TSHR agonist	HEK293 cAMP cs	PK Bst
COc1ccc(-c2cc(C(=O)NCc3cccs3)no2)cc1OC	-21%	.	0%	30%	2%	.
O=C(Cc1ccccc1)Nc1ccc(CN2CCOCC2)cc1	-10%	>77	-25%	0%	3%	>57
Cc1nc2cnc(N3CCN(C)CC3)nc2n(Cc2cccs2)c1=O	-17%	.	0%[11.4 µM]	?	?	.
Cc1occc1-c1nc(-c2ccncc2)no1	-4%	>77	-3%	.	7%	.
O=C(N1CCCCC1)C1(c2ccccc2)CCOCC1	17%	>77	0%	?	16µM*	>57
NC(=O)c1ccccc1-c1nc(-c2ccccc2)no1	-2%	>77	-27%	-3%	-3%	.

Bioassay records (PubChem BioAssay)
